The record followed here is PubChem BioAssay (NCI).

What all share (test): NCI-60 one-dose screen, 48 h (100 = growth as untreated, 0 = no growth, -100 = all killed)
In assay [1] the test system is SR leukemia. As to conditions: 10 µM.
For assay [2], the system named is RPMI-8226 leukemia. As to conditions: 10 µM.
The subject of assay [3] is OVCAR-8 ovarian. The settings on record: 10 µM.
For assay [4], the system named is OVCAR-5 ovarian. The settings on record: 10 µM.
For assay [5], the system named is OVCAR-4 ovarian. The settings on record: 10 µM.
For assay [6], the system named is SK-OV-3 ovarian. The settings on record: 10 µM.
The subject of assay [7] is IGROV1 ovarian. The settings on record: 10 µM.
The subject of assay [8] is NCI/ADR-RES ovarian. As to conditions: 10 µM.
For assay [9], the system named is T-47D breast. The settings on record: 10 µM.
For assay [10], the system named is BT-549 breast. The settings on record: 10 µM.
For assay [11], the system named is MDA-MB-435 melanoma. The settings on record: 10 µM.
Assay [12] deals with SW-620 colon. The settings on record: 10 µM.
Assay [13] concerns MCF7 breast. The settings on record: 10 µM unless noted.
The test system of assay [14] is HCT-116 colon. As to conditions: 10 µM.
In assay [15] the test system is HCC-2998 colon. The settings on record: 10 µM.
Assay [16] has as its system KM12 colon. The settings on record: 10 µM.
Assay [17] deals with HS 578T breast. The settings on record: 10 µM.
Assay [18] concerns OVCAR-3 ovarian. As to conditions: 10 µM.

About 83,000 compounds went through this panel and 20% of them were active in at least one assay; those are over-represented in the sample as a whole.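 A percent growth of 40 corresponds to 60% growth inhibition; 0 means no net growth; -100 means all cells died. Active threshold: below 10.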 A number with no mark means an inactive call. Calls of active or inactive are those of the source.

With `O=C(CS)Nc1ccc2ccccc2c1`, the growth is 94.9% in assay [1]; 44.9% in assay [2]; 114% in assay [3]; 102% in assay [4]; 116% in [5]; 108% in assay [6]. Besides, the growth was 107% in [7]; 112% in assay [8]; 90.9% in assay [9]; 118% in [10]; 116% in [11]; 95.2% in [12]. The growth is 85.3% in assay [13], 94.6% in [14], 80.5% in assay [15] and 102% in [16].
Turning to `CC1(C)Nc2cccc3c(N=Nc4ccc(N=Nc5ccccc5)c5ccccc45)ccc(c23)N1`, the growth is 107% in [1]; 97% in assay [2]; 109% in [3]; 94.9% in assay [4]; 91.1% in [5]; 95.6% in assay [6]. Moreover, the growth in assay [7] was 52.1%; in [17], 104%; in [8] it was 98.1%; in assay [9], 76.7%; in assay [11], 109%; in [12], 89.4%. Also, the growth is 79.4% in [13], 70.5% in [14], 93.2% in assay [15] and 106% in assay [16].
As for `O=C(N/N=C\c1cc(Br)cc(Br)c1O)N/N=C/c1cc(Br)cc(Br)c1O`, the growth is -18.4% (active) in [1]; 19.3% in assay [2]; 55.5% in assay [3]; 64.6% in assay [4]; 43.4% in assay [5]; 79.7% in assay [6]. Further, the growth in [18] was 12.1%; in [17], 60.6%; in [8] it was 35.6%; in assay [9], 62.3%; in [11] it was 66.9%; in [12] it was 56.3%. The growth in [13] was 52.1%; in assay [14], 31.2%; in assay [16] it was 66.7%.
For the molecule `Nc1nc(N)c2cc(S(=O)(=O)c3cccc(C(F)(F)F)c3)ccc2n1`, the growth was 46% in [1]; 63.1% in assay [2]; 40.7% in assay [3]; 48% in [4]; 72.8% in [6]; 39.5% in [7]. The growth is 79.2% in [18]; 80.1% in [17]; 52.6% in [8]; 74.1% in assay [9]; 76.8% in assay [10]; 31.7% in [11]. Also, the growth in assay [12] is 25.4%; in assay [13], 43.1%; in assay [14], 15.6%; in [15] it was 37.4%; in assay [16] it was 53.1%.
For `O=C1C=CC2=C3c4cc(O)c(O)cc4CC3(O)COC2=C1O` (centres undefined), the growth in [1] was 109%; in assay [2] it was 90%; in assay [3], 97.2%; in [4], 104%; in assay [5], 110%; in assay [6] it was 113%. Further, the growth in [18] was 123%; in assay [17] it was 115%; in assay [8], 101%; in assay [9], 113%; in [11], 111%; in [12], 101%. Also, the growth in assay [13] is 98.1%; in [14], 99%; in [15], -35.6% (active); in assay [16] it was 114%.
Consider `N#CCCN(CCCN1CCOCC1)CN1C(=O)c2ccccc2C1=O`, for which the growth is 71.8% in assay [1]; 108% in assay [2]; 111% in assay [3]; 106% in [4]; 102% in assay [7]; 120% in assay [18]. Besides, the growth in assay [17] is 113%; in assay [8], 109%; in assay [9] it was 96%; in assay [10] it was 128%; in [11], 108%; in [12], 114%. Besides, the growth in [13] was 95.8%; in assay [14], 109%; in assay [15], 101%; in assay [16], 112%.
In the case of `O=C(c1ccc(O)cc1)c1ccc(O)cc1`, the growth in assay [1] is 88.7%; in assay [2] it was 107%; in assay [3], 99.9%; in assay [4] it was 105%; in [6] it was 114%; in assay [7] it was 108%. For the same molecule, the growth was 111% in assay [18]; 107% in assay [17]; 110% in assay [8]; 113% in assay [9]; 122% in [10]; 105% in assay [11]. Moreover, the growth is 113% in assay [12]; 113% in [13]; 95% in [14]; 105% in [15]; 100% in assay [16].
On to `CC(=O)OCC1OC(OC2=C(CC=C(C)C)C(=O)c3ccccc3C2=O)C(OC(C)=O)C(OC(C)=O)C1OC(C)=O` (centres undefined), for which the growth in assay [1] is -42.9% (active); in assay [2] it was -13.1% (active); in [3] it was 53.6%; in assay [4], 89.7%; in assay [6] it was 84.4%; in assay [7], 68%. Also, the growth in assay [18] is -33.1% (active); in assay [17] it was 18%; in assay [8] it was 32.4%; in assay [9] it was -61.3% (active); in assay [10], -6.85% (active); in [11], -17.1% (active). For the same molecule, the growth in [12] was 11.1%; in [13], -60.2% (active); in assay [14] it was 1.75% (active); in assay [15], 77.9%; in assay [16] it was 5.15% (active).
Take `CCN1C(=O)/C(=C/C=C/N(C)c2ccccc2)SC1=S`: the growth in [1] was 73.4%; in assay [2] it was 86.8%; in [3], 69.2%; in assay [4], 102%; in assay [6], 41.3%; in assay [18], 81.4%. Also, the growth was 81.5% in assay [8]; 79.8% in [9]; 80.5% in [10]; 93.9% in [11]; 106% in assay [12]; 88.6% in assay [13]. For the same molecule, the figures for the growth in assay [14], in [15] and in assay [16] were 95.1%, 93.6% and 106%, respectively.
Consider `O=C(/C(=N/O)c1ccccc1)c1ccccc1`, for which the growth in assay [1] was 110%; in [2], 99.5%; in [3], 103%; in assay [4], 111%; in assay [5], 102%; in assay [6], 106%. For the same molecule, the growth in assay [18] was 116%; in assay [17] it was 101%; in [8], 113%; in assay [9], 90.2%; in assay [10], 98%; in assay [11] it was 108%. Moreover, the growth in assay [12] is 107%; in [13], 87.9%; in [14] it was 98%; in [15], 107%; in assay [16] it was 107%.
As to `O=C(O)CCCCNC(=O)c1ccccc1`, the growth in assay [1] is 95.7%; in assay [2], 103%; in [3], 108%; in [4], 116%; in assay [5], 108%; in [6] it was 97.9%. The growth in [7] was 108%; in assay [17], 108%; in assay [8] it was 94.8%; in assay [9], 88.2%; in [10], 103%; in [11], 113%. In addition, the growth in [12] is 107%; in [13] it was 101%; in assay [14] it was 101%; in assay [15] it was 94.3%; in [16], 99%.
